The values that follow come from PubChem BioAssay.

Values without a mark were called inactive. How the calls were made is not given here.

For orientation: inhibition means the share of the control response that was lost under treatment.

Chain of Pantothenate synthetase (Mycobacterium tuberculosis (strain ATCC 25618 / H37Rv)) (P9WIL5 whole entry, looked up): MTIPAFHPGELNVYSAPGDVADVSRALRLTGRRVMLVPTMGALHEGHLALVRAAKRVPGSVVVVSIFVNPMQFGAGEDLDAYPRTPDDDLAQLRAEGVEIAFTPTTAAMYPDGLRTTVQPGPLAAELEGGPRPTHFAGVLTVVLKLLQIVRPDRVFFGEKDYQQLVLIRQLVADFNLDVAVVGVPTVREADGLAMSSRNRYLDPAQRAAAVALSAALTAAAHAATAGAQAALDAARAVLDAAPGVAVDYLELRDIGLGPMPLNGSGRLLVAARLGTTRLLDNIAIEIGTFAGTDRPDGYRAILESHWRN

The assay addresses Pantothenate synthetase (Mycobacterium tuberculosis (strain ATCC 25618 / H37Rv)) (UniProt P9WIL5). The experiment in a line: Recombinant Mtb pantothenate synthetase (PanC) inhibitors, coupled enzyme, confirmatory (AID 375).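 Further: 0% = full reaction with vehicle and 100% = no enzyme background.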 Conditions: coupled enzyme assay; at 10 µM, stronger effect = higher value.
As for `Cc1nc2sccn2c(=O)c1CCN1CCC(=C(c2ccccc2)c2ccc(F)cc2)CC1`, the inhibition is 3%.

As to `O=C(COc1ccccc1Cl)NCc1ccco1`, the inhibition is 3%.

For the compound `COC(=O)c1ccc(COc2ncnc3c(Cl)cc(Cl)cc23)o1`, the inhibition was 0%.

Take `O=C(OCc1nnc(-c2ccc(Cl)cc2)o1)c1ccc(=O)n(Cc2ccccc2)n1`: the inhibition was 0%.

Consider `CN(C)C(CN1C(=O)C2CC=CCC2C1=O)c1cn(C)c2ccccc12` (stereo not given), for which the inhibition is 0%.

As for `O=C(CSc1nc2[nH]ncc2c(=O)n1-c1ccccc1Br)NCc1ccco1`, the inhibition was 1%.

For the compound `CCOCCCn1c(=S)[nH]c2cc3c(cc2c1=O)OCO3`, the inhibition is 0%.

In the case of `O=C(NC1(C(F)(F)F)NC(=O)N(Cc2ccco2)C1=O)c1cccnc1` (stereo not given), the inhibition is 11%.

In the case of `CN(C)CCOc1ccccc1Cc1ccccc1`, the inhibition was 0%.

Take `Cc1nc(N)c(C#N)c(-c2cccnc2)c1C`: the inhibition was 0%.

For `Cc1nnc(SC(=O)N2c3ccccc3Sc3ccccc32)s1`, the inhibition is 6%.

Consider `O=C(NCCCN1CCOCC1)c1ccc(CS(=O)(=O)c2c(Cl)cccc2Cl)o1`, for which the inhibition was 0%.

For the compound `O=C(O)c1ccc2c(c1)C(=O)N(c1ccc(Cl)cn1)C2=O`, the inhibition was 8%.

Consider `Cc1cc(C)n(CCCNC(=O)c2ccc(S(=O)(=O)NCc3ccco3)cc2)n1`, for which the inhibition was 3%.

As for `COc1ccc(N2CCN(C(c3ccccc3)c3sc4nc(C)nn4c3O)CC2)cc1` (stereo not given), the inhibition is 0%.

Consider `COc1ccc(NC(=O)CCc2nc(-c3ccccc3F)no2)cc1`, for which the inhibition is 0%.

`CSc1ccc(-c2nc(CSCC(=O)N3CCOCC3)c(C)o2)cc1`: the inhibition was 0%.

On to `FC(F)(F)c1nnc2ccc(NCn3nnc4ccccc43)nn12`, for which the inhibition was 3%.

Turning to `CC(C)n1nc(C(=O)Nc2nc3ccc(S(C)(=O)=O)cc3s2)c2ccccc2c1=O`, the inhibition is 0%.

Turning to `Cn1c(CN2CCOCC2)nc2cc(NC(=O)c3ccccc3Cl)ccc21`, the inhibition is 5%.

For the compound `Cc1cccc2sc(NC(=O)Cn3cccc3)nc12`, the inhibition was 0%.

`Cc1ccccc1NC(=O)CN1CCC(NC(=O)Nc2ccccc2)CC1`: the inhibition is 4%.

On to `CN1CCC(NC(=O)c2cccs2)CC1`, for which the inhibition was 2%.

As to `N[C@@H](Cc1ccc(O)c(I)c1)C(=O)O`, the inhibition is 6%.

On to `C[C@H]1C[C@H]2[C@@H]3CCC4=CC(=O)C=C[C@]4(C)[C@@]3(Cl)[C@@H](O)C[C@]2(C)[C@@]1(O)C(=O)CO`, for which the inhibition is 4%.

For `COc1ccc(C(=O)N2CCN(S(=O)(=O)c3cc(Cl)ccc3OC)CC2)cc1`, the inhibition is 5%.

As to `COc1ccc(Cl)c(NCCC(=O)O)c1`, the inhibition is 0%.

As for `COC(=O)c1[nH]c(C)c(/C(O)=C2\C(=O)C(=O)N(CCN(C)C)C2c2ccccc2OC)c1C` (stereo not given), the inhibition is 1%.

As for `CCN(CC)C(=O)C1CCCN(Cc2ccc(N(C)C)cc2)C1` (stereo not given), the inhibition was 1%.

As to `COc1ccccc1N1CCN(C(=O)CN(Cc2ccc(Cl)cc2)S(C)(=O)=O)CC1`, the inhibition was 3%.

For the compound `c1n[nH]c(SCCCCSc2ncn[nH]2)n1`, the inhibition is 6%.

On to `COc1ccccc1NC(=O)N1CCN(c2cccc(C(F)(F)F)c2)CC1`, for which the inhibition is 4%.

Turning to `Cc1nc2ccc(S(=O)(=O)NCC(=O)N(C)Cc3ccco3)cc2s1`, the inhibition was 0%.

Consider `c1ccc(Cn2nnnc2C(c2cccs2)N2CCSCC2)cc1` (stereo not given), for which the inhibition is 0%.

In the case of `Cc1ccc(C(=O)Nc2c(C(=O)N3CCOCC3)cnn2-c2ccccc2)cc1`, the inhibition was 0%.

For `Cc1ccc(S(=O)(=O)N2CCN(C(=O)CSc3nc4ccccc4c(=O)[nH]3)CC2)c(C)c1`, the inhibition was 2%.

Consider `COc1cccc(-c2nnn(CC(=O)O)n2)c1`, for which the inhibition was 0%.

On to `C=CCn1c(=O)/c(=C/c2ccc(O)cc2)s/c1=C(/C#N)c1nnc2n1CCCCC2`, for which the inhibition is 0%.

On to `COC(=O)c1oc2ccc(Br)cc2c1NC(=O)CN1CCN(C)CC1`, for which the inhibition is 5%.

Regarding `CCCCCCn1c(CN2CCN(Cc3ccccc3)CC2)nc2c1c(=O)n(C)c(=O)n2C`, the inhibition is 10%.
